Results: PubChem BioAssay (NCATS)
Results filed as inconclusive are left out. Calls of active or inactive are those of the source. Unless noted, calls come from the whole dose curve; as a rule, active = well fitted curve in the direction sought with a large enough effect; inconclusive = small, poorly fitted or top-dose-only effect, or another doubt; inactive = no such curve, though single readings can be large; an effect the other way counts as inactive or inconclusive.

Assays:
[1] = Cell Viability - BJ (AID 421; calls by dose curve;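 note: potency is the fitted concentration of half-maximal effect; cells exposed to compound for 40 hours at 37 °C before readout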); conditions: BJ fibroblast viability, qHTS
Outline: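 Luminescent ATP signal (CellTiter-Glo, 20 min at room temperature) served as the read-out of viable BJ cells after 40 hours of compound treatment. Responses were scaled between DMSO and 100 uM tamoxifen, and AC50 values were obtained by Hill modeling.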

[2] = Cell Viability - Jurkat (AID 426;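 active = dose-dependent loss of cell ATP signal giving a full or clear fitted curve, ranked by lower potency value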;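 note: potency is the fitted concentration of half-maximal effect; cells exposed to compound for 40 hours at 37 °C before ATP read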); conditions: qHTS
Outline: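 Seed 5000 Jurkat E6-1 cells/well; add compound; incubate 40 hr at 37 °C; add CellTiter-Glo; wait 20 min at room temperature; read luminescence. Fit concentration-response with Hill equation for AC50.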

[3] = Cell Viability - Hek293 (AID 427;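 active = compounds whose dose-response curve shows a full or clear partial loss of cell viability, called from curve shape rather than a numeric limit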;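 note: potency is the fitted concentration of half-maximal effect; cells exposed to compound for 40 hours at 37 °C before reading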); conditions: qHTS
Outline: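 Luminescent ATP read-out (CellTiter-Glo, 20 min RT) after 40 hr compound exposure at 37 °C in complete medium. Signal normalized to DMSO (basal) and 100 uM tamoxifen (100% inhibition); concentration-response fitted with the standard Hill equation to give AC50.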

[4] = Cell Viability - HepG2 (AID 433; calls by dose curve;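 note: potency is the fitted concentration of half-maximal effect; potency for ATP loss meaning cytotoxicity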); conditions: qHTS
Outline: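 Cytotoxicity read as ATP loss (CellTiter-Glo luminescence) after 40 hr compound exposure of HepG2, 1500 cells/well, 37 °C. AC50 by Hill equation; 0% set by DMSO, 100% inhibition by 100 uM tamoxifen.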

[5] = Cell Viability - MRC5 (AID 434; calls by dose curve;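 note: potency is the fitted concentration of half-maximal effect; cells exposed to compound for 40 hours at 37 °C; potency reflects cytotoxicity seen as loss of intracellular ATP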); conditions: MRC5 lung fibroblast viability, qHTS
Outline: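 MRC5 normal human lung fibroblasts (1500/well) were treated with compounds for 40 hr at 37 °C in complete medium, and viable cells were measured as intracellular ATP by CellTiter-Glo luminescence. AC50 came from Hill fits, normalized to DMSO and 100 uM tamoxifen.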

[6] = Cell Viability - Mesenchymal (AID 546); conditions: mesenchymal cells viability, qHTS; series mostly up to 91.7 µM;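 note: cells exposed to compound for 40 hours before reading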
Outline: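 Normal human renal glomerulus-derived kidney mesenchymal cells, 1000 per well in complete medium, were treated with compounds for 40 hr at 37 °C. Viability was read as intracellular ATP by CellTiter-Glo luminescence; AC50 values came from Hill-equation fits of qHTS concentration-response data.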

[7] = Cellular Toxicity (caspase-3) HepG2 (AID 654); conditions: HepG2 caspase-3 activation, luminescence, 0% = DMSO only, 100% = tamoxifen; series mostly up to 92.2 µM;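 note: cells exposed to compound for 16 hours before reading; 0% = DMSO alone and 100% = caspase signal from 100 µM tamoxifen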
Outline: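 qHTS, HepG2, 1500 cells/well, complete medium; cpd 16 h 37 °C; Caspase-Glo 3/7, 20 min RT; lum. Norm: DMSO vs 100 uM tamoxifen; AC50 Hill fit.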

[8] = Cellular Toxicity (caspase-3) HUV-EC-C (AID 656); conditions: HUV-EC-C cells, caspase-3 activation (apoptosis), vehicle = 0, 100 µM tamoxifen = 100%; series mostly up to 92.2 µM
Outline: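 Luminescent Caspase-Glo 3/7 readout after 16 h, 37 °C compound exposure of HUV-EC-C endothelial cells, 1000 per well, complete medium. AC50 derived by Hill fitting, with DMSO as baseline and 100 uM tamoxifen as full activation.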

[9] = Cellular Toxicity (caspase-3) BJ (AID 658); conditions: BJ fibroblasts, luminescence, normalized: DMSO 0%, staurosporine 100%; series mostly up to 91.7 µM;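 note: cells exposed to compound for 16 hours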
Outline: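 Luminescent aminoluciferin-substrate cleavage reports caspase 3/7 activity in normal human BJ fibroblasts after 16 hr compound exposure at 37 °C. Normalized to DMSO (basal) and 10 uM staurosporine (100%); AC50 from Hill fit of concentration-response.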

[10] = Cellular Toxicity (caspase-3) MRC-5 (AID 659); conditions: MRC-5 cells, luminescence, normalized: DMSO 0%, 10 µM staurosporine 100%; series mostly up to 91.7 µM
Outline: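 Luminescence from caspase-cleaved aminoluciferin substrate (Caspase-Glo 3/7, 1 hr RT) reports caspase 3/7 activity in MRC-5 lung fibroblasts after 16 hr compound exposure. Normalized to DMSO basal and 10 uM staurosporine as 100%; AC50 from Hill fits.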

[11] = Cellular Toxicity (caspase-3) SK-N-SH (AID 661); conditions: SK-N-SH caspase-3 activation, qHTS; series mostly up to 91.7 µM;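 note: cells exposed to compound for 16 hours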
Outline: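 Caspase 3/7 activation is measured as a luminescence increase from aminoluciferin released by substrate cleavage in SK-N-SH cells after 16 hr compound treatment; values are AC50 from concentration-response curves.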

[12] = Cellular Toxicity (caspase-3) Hek293 (AID 664); conditions: HEK293 caspase-3 activation, DMSO = 0%, 100 µM tamoxifen = 100%; at 92.2 µM (top of the series);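 note: cells exposed to compound for 16 h at 37 °C before readout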
Outline: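 Activation of caspase-3/7 is measured as increased luminescence from cleaved peptide-aminoluciferin substrate in HEK293 cells treated 16 hours at 37 °C. AC50 values come from Hill-equation fits of concentration-response data.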

[13] = MultiTox-Fluor Cytotoxicity Assay - LYMP1-001 - Dead Cells (AID 946); conditions: LYMP1-001 lymphoblastoid cells, dead-cell protease fluorescence; series mostly up to 92.2 µM;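 note: 0% = DMSO and 100% = tetraoctylammonium bromide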
Outline: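 AC50 from Hill fit of concentration-response; data normalized to DMSO (basal) and 15 uM tetraoctylammonium bromide (100%). LYMP1-001 lymphoblastoid cells, 2500/well, 16 hr compound at 37 C; dead-cell protease fluorescence, Ex/Em 485/520.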

[14] = Cell Viability - LYMP1-002 - Assay at 16 hr (AID 948); conditions: LYMP1-002 lymphoblastoid cell viability; series mostly up to 92.2 µM;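 note: 0% = DMSO alone and full effect = 92 µM tetraoctylammonium bromide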
Outline: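 ATP luminescence (CellTiter-Glo) was measured after 16 hr compound exposure at 37 C of 2500 lymphoblastoid LYMP1-002 cells per well. Concentration-response curves were fitted with the Hill equation to give AC50.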

[15] = MultiTox-Fluor Cytotoxicity Assay - LYMP1-002 - Live Cells (AID 955); conditions: LYMP1-002 lymphoblastoid live-cell protease fluorescence viability; series mostly up to 46.1 µM;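 note: cells exposed to compound for 16 hours; % is set by controls: 0 for no effect and ±100 for the full control effect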
Outline: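 Cytotoxicity in the human lymphoblastoid line LYMP1-002 is measured as loss of live-cell protease activity after 16 h treatment in complete culture medium. AC50 is derived from Hill-equation fits of qHTS concentration-response data.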

[16] = MultiTox-Fluor Cytotoxicity Assay - LYMP1-003 - Dead Cells (AID 961); conditions: LYMP1-003 lymphoblastoid cells, dead-cell protease fluorescence; series mostly up to 92.2 µM;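 note: 0% = DMSO and 100% = tetraoctylammonium bromide; nearly all actives have a fitted effect of over 70% in size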
Outline: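 Human lymphoblastoid LYMP1-003 cells (2500/well) were treated with compounds for 16 hr at 37 C in complete medium. Dead-cell protease release was read by bis-AAF-R110 fluorescence (Ex/Em 485/520). AC50 came from Hill fits, normalized to DMSO and 15 uM tetraoctylammonium bromide.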

[17] = Cell Viability - LYMP2-016 (AID 984); conditions: LYMP2-016 lymphoblastoid cell viability, qHTS; series mostly up to 92.2 µM;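 note: cells exposed to compound for 24 hours at 37 °C; % is set by controls: 0 for no effect and ±100 for the full control effect; nearly all actives have a fitted effect of over 55% in size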
Outline: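 Cytotoxicity was scored by luminescent ATP content (CellTiter-Glo) after 24 h compound exposure at 37 C of a human lymphoblastoid line at 2500 cells/well. Concentration-response data were fitted to the Hill equation for AC50.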

[18] = Cell Viability - LYMP2-026 (AID 989); conditions: LYMP2-026 lymphoblastoid cell viability, qHTS; series mostly up to 92.2 µM; note: % is set by controls: 0 for no effect and ±100 for the full control effect; nearly all actives have a fitted effect of over 50% in size
Outline: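 Concentration-dependent loss of intracellular ATP in human lymphoblastoid cells after 24 hr at 37 C, quantified by luciferase luminescence. AC50 derived from standard Hill equation.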

[19] = qHTS Assay for Identification of Small Molecule Inducers of Hypoxia Response (AID 2120; active = well fitted curve in the direction sought with a large enough effect in the signal ratio, with a control signal flat, not every such curve was filed as active; the % refers to the signal ratio; note: 0% is about no effect); conditions: hypoxia response reporter cells, beta-lactamase ratio readout; series mostly up to 104 µM
Outline: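 Induction of beta-lactamase reporter activity was measured in CellSensor HRE-bla ME-180 cells after 17 h compound treatment at 37 degrees C, using CCF4 substrate and the 460nm/530nm emission ratio to derive AC50 values.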

[20] = molecular target: Peroxisome proliferator-activated receptor alpha (Homo sapiens) (UniProt Q07869); experiment: qHTS assay for small molecule agonists of the peroxisome proliferator-activated receptor alpha (PPARalpha) signaling pathway (AID 651778); conditions: PathHunter PPARalpha complementation, chemiluminescence, 6 h; active compounds read high; note: % of control where 0% means no effect
Outline: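 Cells plated at 2,000/well and held overnight at 37 C, 5% CO2, then compound added by pin tool for 6 hr; after PathHunter detection reagent and 60 min at room temperature, chemiluminescence from enzyme complementation was read.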

Chain of Peroxisome proliferator-activated receptor alpha (Homo sapiens) (Q07869 whole entry, looked up): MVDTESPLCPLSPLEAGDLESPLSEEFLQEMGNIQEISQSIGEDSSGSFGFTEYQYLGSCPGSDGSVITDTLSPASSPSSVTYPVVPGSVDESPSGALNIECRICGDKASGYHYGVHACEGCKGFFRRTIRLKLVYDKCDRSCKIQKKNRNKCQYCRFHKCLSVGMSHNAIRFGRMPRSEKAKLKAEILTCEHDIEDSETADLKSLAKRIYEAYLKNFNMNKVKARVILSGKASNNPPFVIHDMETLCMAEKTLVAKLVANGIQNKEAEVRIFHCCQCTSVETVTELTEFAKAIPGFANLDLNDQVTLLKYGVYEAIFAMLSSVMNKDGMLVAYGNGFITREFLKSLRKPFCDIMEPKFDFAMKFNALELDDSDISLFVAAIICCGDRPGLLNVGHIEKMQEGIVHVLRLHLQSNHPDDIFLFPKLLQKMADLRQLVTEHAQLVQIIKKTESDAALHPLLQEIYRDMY

O=[N+]([O-])CCO
inactive: Potency [1] > 92 µM | Potency [2] > 92 µM | Potency [3] > 92 µM | Potency [4] > 92 µM | Potency [5] > 92 µM | Potency [6] | outcome [7] | outcome [8] | outcome [9] | outcome [10] | Potency [11] | caspase-3 activation [12] 0.0344% | outcome [13] | outcome [14] | outcome [15] | Potency [16] | Potency [17] | Potency [18] | Potency [19] | max response [20] -2.47%

Oc1cc(Cl)cc(Cl)c1
inactive: Potency [1] > 92 µM | Potency [2] > 92 µM | Potency [3] > 92 µM | Potency [4] > 92 µM | Potency [5] > 92 µM | Potency [6] | outcome [7] | outcome [8] | outcome [9] | outcome [10] | Potency [11] | caspase-3 activation [12] -1.48% | outcome [13] | outcome [14] | outcome [15] | Potency [16] | Potency [17] | Potency [18] | Potency [19] | max response [20] 5.88%

CCOS(C)(=O)=O
inactive: Potency [1] > 92 µM | Potency [2] > 92 µM | Potency [3] > 92 µM | Potency [4] > 92 µM | Potency [5] > 92 µM | Potency [6] | outcome [7] | outcome [8] | outcome [9] | outcome [10] | Potency [11] | caspase-3 activation [12] -3.11% | outcome [13] | outcome [14] | outcome [15] | Potency [16] | Potency [17] | Potency [18] | Potency [19] | max response [20] 0.417%

ClC(Cl)Br
inactive: Potency [1] > 92 µM | Potency [2] > 92 µM | Potency [3] > 92 µM | Potency [4] > 92 µM | Potency [5] > 92 µM | Potency [6] | outcome [7] | outcome [8] | outcome [9] | outcome [10] | Potency [11] | caspase-3 activation [12] -0.335% | outcome [13] | outcome [14] | outcome [15] | Potency [16] | Potency [17] | Potency [18] | Potency [19] | max response [20] -1.39%

C=CCCC#N
inactive: Potency [1] > 92 µM | Potency [2] > 92 µM | Potency [3] > 92 µM | Potency [4] > 92 µM | Potency [5] > 92 µM | Potency [6] | outcome [7] | outcome [8] | outcome [9] | outcome [10] | Potency [11] | caspase-3 activation [12] -0.209% | outcome [13] | outcome [14] | outcome [15] | Potency [16] | Potency [17] | Potency [18] | Potency [19] | max response [20] -3.78%

Cc1ccccc1[N+](=O)[O-]
inactive: Potency [1] > 92 µM | Potency [2] > 92 µM | Potency [3] > 92 µM | Potency [4] > 92 µM | Potency [5] > 92 µM | Potency [6] | outcome [7] | outcome [8] | outcome [9] | outcome [10] | Potency [11] | caspase-3 activation [12] -0.618% | outcome [13] | outcome [14] | outcome [15] | Potency [16] | Potency [17] | Potency [18] | Potency [19] | max response [20] 2.03%
